# Reference: PubChem BioAssay
# Calls of active or inactive are those of the source.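 How the source made its calls: active means RAM network inhibition above 8.4% in each of two replicates, 3 SD over the compound average; inconclusive means above 8.4% inhibition in only one replicate; inactive means 8.4% inhibition or less in each replicate.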
# Assay: RAM signaling pathway blockade in yeast – S. cerevisiae, Pdr1DBD-CYC8 efflux-inhibited sensitized strain, primary screen (AID 1298);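 further: 0% = DMSO untreated cells without growth and 100% = 10 µM 1-NA-PP1 full growth; higher means more yeast growth rescued from 5-FOA killing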
# Details: S. cerevisiae cbk1-as DSE1-URA3 strain, 5-FOA growth OD615, 2 d; at 50 µM; stronger effect = higher value
row,SMILES,RAM network inhibition
1,CN(C)Cc1c(O)ccc2occ(C(O)c3ccccc3)c12 (configuration not stated),4.33% (inactive)
2,COc1ccc(N2CCN(C3CC(=O)N(C)C3=O)CC2)cc1 (configuration not stated),4.13% (inactive)
3,CC1CCN(c2nc(-c3ccncc3)nc3ccccc23)CC1,5.56% (inactive)
4,Clc1ccccc1OCCN1CCCCC1,6.74% (inactive)
5,CCOC(=O)C1=C(C)NC(C)=C(C(=O)OCC)C1C(=O)O,1.53% (inactive)
6,CC(=O)Nn1cc2c(=O)n(C)c(=O)n(C)c2c1,1.13% (inactive)
7,CCc1nnc(NC(=O)CCN2C(=O)CCC2=O)s1,3.17% (inactive)
8,C/C(NCCN1CCOCC1)=C(\C#N)C(N)=O,7.19% (inactive)
9,COc1ccc(CCNC(=O)CCn2c(=O)oc3ccccc32)cc1OC,1.61% (inactive)
10,Cc1ccc(-c2nc(CS(=O)(=O)CC(=O)N3CCc4ccccc4C3)c(C)o2)cc1,7.91% (inactive)
11,Cc1ccc(-c2nn3c(C)nnc3s2)cc1NC(=O)c1ccc(OC(C)C)cc1,7.25% (inactive)
12,COc1ccc(C(=O)Nc2nncs2)cc1S(=O)(=O)N1CC(c2ccccc2)CC1=O (configuration not stated),3.31% (inactive)
13,CC(C)CC(NS(=O)(=O)c1ccc2c(c1)oc(=O)n2C)C(=O)NC1CCCc2ccccc21 (configuration not stated),6.99% (inactive)
14,O=C(NCc1cccs1)C1CCN(S(=O)(=O)c2cccc3cccnc23)CC1,1.45% (inactive)
15,Cc1sc2ncnc(NCc3ccco3)c2c1C,6.13% (inactive)
16,CC(=O)Oc1cccc(N2C(=O)C3C(C2=O)C2C=CC3C23CC3)c1 (configuration not stated),0.63% (inactive)
17,Cc1cc(N2C(=O)C3CC=CCC3C2=O)cc(C)c1Br (configuration not stated),6.44% (inactive)
